# Measurements published in PubChem BioAssay AID932 (The Scripps Research Institute Molecular Screening Center, 2007).
# The campaign covered roughly 200,000 compounds. About 5,100 (2.5%) were called active. The sample as a whole holds a higher share of actives than the screen did. Unmarked numbers belong to inactive results.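 The calls were made as follows: active = activation above the screen-wide mean activation plus 3 SD (cut at about 130% in these data); inactive = the rest.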 Where a SMILES comes first, the peptide text is derived from it. The star is where a group is joined. OPac = O=C(CO*)c1ccccc1; Bz = O=C(c1ccccc1)*
# Test: STAT1 signaling activators, primary screen, cell-based, HTS, luciferase reporter (AID 932);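 also: raw ratio to IFN-gamma control signal so 100% means no change and 0% no light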
# Conditions: NIH 3T3 STAT1-luciferase reporter, IFN-gamma, luminescence; at 5.5 µM; hits give high values; 100% = IFN-gamma alone, no compound
row,Compound,activation (% of control)
1,Cc1ccc(OCCOCCOc2ccc(Br)cc2/C=N\NC(=O)c2ccncc2)cc1,102%
2,O=C(Nc1ccn(Cc2ccc(F)cc2)n1)c1ccncc1,94.9%
3,N#CCSc1nc2ccc(N3CCOCC3)cc2c(=O)n1CCc1ccccc1,102%
4,CCOC(=O)c1ccc(NC(=S)N2CCCC2)cc1,100%
5,C/C(=C/C(=O)N1CCN(C)CC1)C(=O)O,88.6%
6,Cc1cc(/C=N/NC(=O)c2cccnc2)c(C)n1CC(C)C,139% (active)
7,O=C(O)c1ccn(COc2ccc(Br)cc2)n1,101%
8,Cc1ccc(-c2cc(C(=O)N/N=C/C=C/c3ccco3)c3ccccc3n2)cc1C,78.9%
9,O=c1oc2ccccc2cc1-c1cn(-c2ccccc2)c(=S)[nH]1,28.6%
10,Cc1ccccc1-n1cc(CNC(=O)CC2C(=O)NCCN2C/C=C/c2ccccc2)cn1 (stereo unspecified),100%
11,Cc1cc(C)n(-c2nnc(N3CCN(c4ccccc4)CC3)nn2)n1,104%
12,Cc1cc2nc(-c3ccc(NC(=O)c4cccnc4)cc3)oc2cc1C,137% (active)
13,CCOC(=O)/C=c1\s/c(=C\c2ccc(C#N)cc2)c(=O)n1CC(=O)Nc1cccc(C)c1C,102%
14,CCn1c(C(C)C)n[nH]c1=S,103%
15,Cc1ccccc1CC1(CO)CCCN(C(=O)c2cc(-c3ccccc3)no2)C1 (stereo unspecified),104%
16,CC(=O)c1cc(C#N)c(SCC(=O)Nc2nccs2)nc1C,108%
17,Cc1cccc(-n2c(O)c(C=Nc3ccccc3N)c(=O)[nH]c2=O)c1,156% (active)
18,O=C(C[n+]1ccccc1)N/N=C/c1ccc(O)cc1,97.6%
19,Cc1nnc(SCC(=O)N2CCc3ccccc32)n1-c1ccccc1,100%
20,COc1ccc(OCc2ccc(-c3nc4ccccc4c(=O)n3N)o2)cc1,127%
21,O=C(NC1=NCCS1)c1ccc(Cl)s1,141% (active)
22,CC(=O)c1cccc(NC(=O)Nc2ccc(C)cc2)c1,118%
23,CC(=O)Nc1ccc(/C=N/NC(=O)c2cccs2)cc1,136% (active)
24,O=C(Nc1ccccc1)c1nnsc1S(=O)(=O)c1ccc(Cl)cc1,90%
25,Cc1ccc(Cc2nc(-c3cccc(C)c3)no2)cc1,115%
26,COc1ccc(C2Nc3ccccc3C(=O)N2c2ccc(F)cc2)cc1Cn1nnc2ccccc21 (stereo unspecified),103%

row,Compound,activation (% of control)
1,Cc1cccc(NC(=S)NC(=O)c2ccc(Br)o2)c1,125%
2,CSc1ccccc1NC(=O)CN(C)CC(=O)Nc1cccc(Br)c1,89.3%
3,O=C(Nc1ccc2nc3n(c(=O)c2c1)CCCCC3)c1ccccc1Cl,101%
4,COc1ccc(NC(=S)NCCNC(C)=O)cc1,103%
5,CC(=NCC1CCCO1)c1c(O)[nH]c(=O)[nH]c1=O (stereo unspecified),106%
6,O=C1NC(c2cccc(Cl)c2)Nc2ccccc21 (stereo unspecified),107%
7,O=C(COC(=O)Cn1cnc2ccccc21)Nc1cccc2c1C(=O)c1ccccc1C2=O,104%
8,Cc1ccc(C)c(NC(=O)CCC(=O)NNC(=O)c2cccs2)c1,101%
9,CN(C)Cc1ccc(F)cc1Sc1cc(Cl)ccc1Cl,98.7%
10,CC(=O)Nc1cccc(-c2csc(Nc3cccc(C)n3)n2)c1,175% (active)
11,Cc1ccc(C2NC(C(=O)O)CS2)cc1 (stereo unspecified),106%
12,C/C(=N/Nc1ccc(Cl)cc1)c1cnnc(-c2ccccc2)n1,99.5%
13,Cc1[nH]nc(SCC(=O)NCC(C)C)c1[N+](=O)[O-],102%
14,Cc1cccc(N=Nc2c(C)[nH]n(-c3ccccc3)c2=O)c1,112%
15,CC(=O)OC(C(=O)NC1CCCCC1)c1ccccc1 (stereo unspecified),95.8%
16,CCOC(=O)c1ccc(NC2Nc3cc(C)nn3S2)cc1 (stereo unspecified),102%
17,COc1ccc(-n2c(C)cc(C(=O)CSc3nnc(-c4cccs4)o3)c2C)cc1,85.5%
18,CCc1cc2c(=O)c(-c3nc4ccccc4n3C)c(CCCC(=O)O)oc2cc1OC(=O)C(C)(C)C,90.5%
19,CCOC(=O)CSc1nc2ccc(C)cc2[nH]1,111%
20,Cc1cc(C(=O)CC#N)c(C)n1-c1c(C)n(C)n(-c2ccccc2)c1=O,102%
21,COc1ccc(C(C)=O)cc1CSc1nc2nc(C)cc(C)n2n1,93.7%
22,Clc1cccc(N=C2NN=C(c3ccc4c(c3)OCCO4)CS2)c1,148% (active)
23,CN=C(c1ccccc1)c1c(C)cccc1C,93.1%
24,Cc1ccc(NC(=S)Nc2ncccc2C)c(C)c1,134% (active)
25,O=C(CNC(=O)c1ccccc1)NCC(=O)OCC(=O)c1ccccc1 (Bz-Gly-Gly-OPac),101%
26,COc1ccc(-c2csc(Nc3ccccn3)n2)cc1,110%

row,Compound,activation (% of control)
1,Cc1nc2ccccn2c1C(=O)NN=C1CCN(C)CC1,96.3%
2,Cc1cccc(-n2ncc3c(N4CCc5ccccc54)ncnc32)c1,113%
3,O=C1C(C=NCC2CCCO2)=C(O)c2ccccc21 (stereo unspecified),137% (active)
4,COc1ccc(Br)cc1CN(C)CC(=O)Nc1cc(Cl)cc(Cl)c1,105%
5,COc1ccccc1-c1cc(C(=O)NCCCn2ccnc2)no1,112%
6,CC(C)OC(=O)Cn1nc(C(F)(F)F)c2c1CCCC2,96.5%
7,COc1ccc(/C(N)=N/OC(=O)Cc2ccccc2)cc1,142% (active)
8,Cc1ccc(C(=O)CSc2nc3ccccc3c(=O)n2N)o1,140% (active)
9,Nc1ccc(-c2nnc(-c3ccc(-c4ccccc4)cc3)o2)cc1,139% (active)
10,CC1(C)CC(=O)C/C(=N\NC(=O)c2cccs2)C1,101%
11,CC(C)(C)c1ccc(/C=C/C(=O)Nc2ncccn2)cc1,138% (active)
12,COC(=O)C1=CN(Cc2ccc(OC)c(OC)c2)C=C(C(=O)OC)C1c1cccs1,45.2%
13,CCOC(=O)N1CCC(NC(=O)c2ccc3nc(N4CCOCC4)sc3c2)CC1,102%
14,O=C(Nc1ccccc1)OCc1cc(-c2ccc(Cl)cc2)on1,95.6%
15,Cc1nc(N2CCCCC2)sc1C=O,96.9%
16,CC(=O)c1c(C)[nH]c(C(=O)OCC(=O)NCCC(C)C)c1C,86.3%
17,CCCC(=O)Nc1nc2ccc(NC(=O)c3c(F)c(F)c(OC)c(F)c3F)cc2s1,102%
18,O=C(N/N=C/C=C/c1ccco1)c1cccs1,127%
19,COc1ccc(-c2noc(-c3cccc(OC)c3OC)n2)cc1OC,144% (active)
20,CC(=O)c1cnc(SCC(=O)O)nc1C,108%
21,CCNC(=O)CC1C(=O)N(c2ccc(OC)cc2)C(=S)N1CCc1ccncc1 (stereo unspecified),105%
22,COC(=O)c1ccc(-n2cnc3ccccc32)nc1,129% (active)
23,O=C(Nc1ccc2sc3ccccc3c(=O)c2c1)c1ccccc1Cl,144% (active)
24,Cc1ccc(NC(=O)c2c(NC(=O)CCC(=O)O)sc3c2CCCCC3)cc1,105%
25,COc1ccc(/C(N)=N/OC(=O)Oc2ccccc2)cc1,98.3%
26,COc1ccccc1Cn1c(C)nnc1-c1cnn(C)c1N,93.2%

row,Compound,activation (% of control)
1,CSc1ccc(/C=N\NC(=O)COc2ccc(Cl)cc2Br)cc1,103%
2,Cc1cc(/C=C2/C(=N)N3C(=NC2=O)SN=C3S(C)(=O)=O)c(C)n1-c1ccccc1,107%
3,N/C(=N\OC(=O)/C=C/c1ccccc1)c1ccc(Br)cc1,98.9%
4,Nc1ccc(-c2sc(N)nc2-c2ccccc2)cc1,94.5%
5,COc1ccc(-n2ncc3c(N4CCCc5ccccc54)ncnc32)cc1,187% (active)
6,O=C1/C(=C\c2ccccc2Cl)SC(=S)N1CCC(=O)N1CCCc2ccccc21,98.2%
7,c1ccc2[nH]c(NCCN3CCOCC3)nc2c1,99.9%
8,Nc1ncc(-c2cc3ccccc3oc2=O)s1,166% (active)
9,Fc1ccc2nc(Nc3nc4c(s3)CCCC4)sc2c1,162% (active)
10,Cc1nc(N)c(Br)c(C)c1Br,96.7%
11,CCCCCC(=O)Nc1ccc(-c2cn3cccnc3n2)cc1,103%
12,CN(C)c1ccc2c(=O)[nH][nH]c(=O)c2c1,103%
13,Cc1ccc(NC(=O)c2cc(-c3ccc(C)o3)nc3ccccc23)nc1,91.3%
14,Fc1ccc2nc(N3CCCCC3)sc2c1,147% (active)
15,COc1cccc(CC2(CO)CCN(Cc3cnc(-c4cccc(C)c4)nc3)CC2)c1,99.5%
16,O=C(Nc1nc(-c2cccnc2)cs1)c1ccccc1F,141% (active)
17,CS(=O)(=O)n1nc(-c2ccco2)nc1N,105%
18,COc1ccc(C2Nc3ccccc3C(=O)N2Cc2ccccc2)cc1Cn1nnc2ccccc21 (stereo unspecified),101%
19,Cc1cccc(N2CCN(S(=O)(=O)c3ccc4[nH]c(=O)c(=O)[nH]c4c3)CC2C)c1 (stereo unspecified),99.2%
20,CCN(CC)CC(=O)Nc1sc2c(c1C(=O)c1ccccc1C)CCC2,100%
21,COc1ccc(-c2csc(NC(=O)COC(=O)c3ccc(Br)o3)n2)cc1,129% (active)
22,COCC(=O)N=Nc1c(O)[nH]c2ccccc12,110%
23,CCOc1cc(/C=N/O)ccc1OCc1ccccc1F,104%
